# Results as given in PubChem BioAssay (NCI).
# About 79,000 compounds went through this panel and 15% of them were active in at least one assay; those are over-represented in the sample as a whole. Values without a mark were called inactive. Calls of active or inactive are those of the source. No stated cut-off is given here; in the data, active means growth inhibition above about 70%; inactive means the rest.
# Tests used:
# [1] = NCI Yeast Anticancer Drug Screen. Data for the rad50 strain (AID 155);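 further: 0% = growth of vehicle-only cultures of the same strain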; settings: S. cerevisiae rad50 strain growth inhibition; at 50.0 µM; hits give high values
# How it was run: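 Inhibition values express reduced yeast growth in compound-treated cultures relative to vehicle-treated controls.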
# [2] = NCI Yeast Anticancer Drug Screen. Data for the mec2-1 strain (AID 157); settings: S. cerevisiae mec2-1 strain, at 50.0 µM, hits give high values
# How it was run: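 mec2-1 yeast strain, carrying an alteration in DNA damage repair or cell cycle control, was exposed to compounds; growth inhibition was measured relative to vehicle-treated controls.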
# [3] = NCI Yeast Anticancer Drug Screen. Data for the sgs1 mgt1 strain (AID 161);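 further: 0% = growth of cultures given vehicle only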; settings: S. cerevisiae sgs1 mgt1 strain, at 50.0 µM, hits give high values
# How it was run: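 Yeast cells carrying a defined DNA-repair defect were exposed to test compounds. Growth inhibition was measured relative to vehicle-treated controls.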
# [4] = NCI Yeast Anticancer Drug Screen. Data for the cln2 rad14 strain (AID 165);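 further: 0% = growth equal to vehicle treated cultures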; settings: S. cerevisiae cln2 rad14 strain, at 50.0 µM, hits give high values
# How it was run: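 Yeast carrying cln2 and rad14 alterations (cell cycle control and DNA damage repair) were exposed to compounds. Growth inhibition was measured against vehicle-treated controls.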
# [5] = NCI Yeast Anticancer Drug Screen. Data for the bub3 strain (AID 167); settings: S. cerevisiae bub3 mutant strain, at 50.0 µM, hits give high values
# How it was run: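 Steps: expose the mutant yeast strain to compound; grow alongside vehicle-treated cultures; measure growth; express inhibition against the vehicle cultures.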
# [6] = NCI Yeast Anticancer Drug Screen. Data for the mlh1 rad18 strain (AID 175); settings: S. cerevisiae mlh1 rad18 strain growth inhibition; at 50.0 µM; hits give high values
# How it was run: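 Growth inhibition of the yeast strain was measured after compound exposure and expressed relative to vehicle-treated controls. The strain carries defined defects in DNA damage repair.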
SMILES,growth inhibition [1],growth inhibition [2],growth inhibition [3],growth inhibition [4],growth inhibition [5],growth inhibition [6]
Nc1nc2c(ncn2C2OC(COC(=O)c3ccccc3)C(OC(=O)c3ccccc3)C2OC(=O)c2ccccc2)c(=O)[nH]1 (stereo unspecified),-25.9%,-12.8%,-0.6%,11.5%,0.9%,-7.65%
C/C(=N\O)c1ccc2[nH]c(C)cc(=O)c2c1,2.95%,5.7%,-5.45%,-32.9%,-1.15%,12.7%
CC(C)CCOC(=O)C(O)C(O)C(=O)OCCC(C)C (stereo unspecified),14.2%,12.5%,-3.05%,-39%,-0.85%,13.2%
CCOC(=O)C[n+]1cccc(Br)c1,-2.6%,6.45%,-6.85%,-6.5%,16.3%,-0.45%
CC(=O)Nc1nc2ncc(CN(C(C)=O)c3ccc(C(=O)O)cc3)nc2c(=O)[nH]1,-19.3%,-8.6%,-38.1%,-8.65%,-21.1%,-10.2%
CCOC(=O)c1c(O)[nH]c(=O)c(CC)c1C,-13.2%,-29.3%,-45.8%,-16.4%,-30.8%,-4.1%
CNc1ncnc2nc[nH]c12,16.2%,-6.85%,2.9%,-3.15%,-8.5%,14.9%
CCCCCCC(N)=O,8.1%,2.1%,-4.05%,-26.9%,-6.45%,9.75%
CC#CC(O)(C(=O)OC1CCC2CCC1N2C)C1CCCC1 (stereo unspecified),-25.5%,-8.9%,-23.3%,6.2%,-3.4%,-4.65%
CC1CC(NN(C)C)C2(C(N)=O)C(N)=NC(=O)C12C#N (stereo unspecified),5.45%,9.15%,-23.9%,3.8%,-24.7%,-46.1%
CCOC(CCNCC(OCC)OCC)OCC,-46.5%,-56.2%,-29.4%,-11.1%,-4.8%,-22.4%
CS(=O)(=O)C(C#N)S(C)(=O)=O,-1.85%,-1.05%,-6.05%,-19.2%,40.9%,-10.1%
CC(=O)OC1CC(O)C23COC(O)C1(C)C2CC(O)C1(C)C3C(=O)C(O)C2(C)C(c3ccoc3)CC3OC321 (stereo unspecified),-9.9%,2.75%,-11.3%,0.2%,-2.2%,-37.7%
CC(=O)Nc1cccc(/C=C/C=C/c2cccc([N+](=O)[O-])c2)c1,89.3% (active),91.2% (active),93.5% (active),81.1% (active),91.3% (active),91.2% (active)
CC(=O)NC(C)c1ccc2ccccc2c1 (stereo unspecified),-5.4%,14.8%,1.8%,7.55%,-8.5%,11.4%
O=S1(=O)NC(=NC2CCCC2)c2ccccc21,0.7%,-12.4%,-3.55%,-35.8%,-7.75%,1.15%
C[N+](C)(C)C12CCC(CC1)C1([N+](C)(C)C)CCC2CC1,4.2%,21.4%,17.2%,-10.2%,4.45%,22.1%
Cc1cnc(Br)c(Br)c1,2.85%,0.8%,3.45%,15.9%,5.1%,13.1%
Cn1cc(-c2ccc3c4ccccc4n(C)c3c2)c2ccccc21,-17.9%,-4.3%,-7.5%,-2.8%,-10.2%,2.15%
Cc1cccc(C)c1NC(=S)NC1CC(C)CC(C)(C)C1 (stereo unspecified),41.2%,50.5%,76.7% (active),57.9%,63%,50.3%
O=S1(=O)CS(=O)(=O)OCCO1,26.2%,6.8%,14.7%,31.9%,10.7%,16.8%
